The values below come from PubChem BioAssay AID588579 (National Center for Advancing Translational Sciences (NCATS), 2011).

The campaign covered roughly 400,000 compounds. About 2,200 (0.55%) were called active. Roughly 1% stayed inconclusive and do not appear here. Shown is part of a subset that was picked to be rich in actives. A number with no mark means an inactive call. Calls come from the whole dose curve; as a rule, active = well fitted inhibition curve with a large enough effect; inconclusive = small, poorly fitted or top-dose-only effect, or another doubt; inactive = no such curve, though single readings can be large or run the other way.
% is set by controls: 0 for no effect and ±100 for the full control effect; potency is the fitted concentration of half-maximal effect.

Chain of DNA polymerase kappa (Homo sapiens) (Q9UBT6 whole entry, looked up): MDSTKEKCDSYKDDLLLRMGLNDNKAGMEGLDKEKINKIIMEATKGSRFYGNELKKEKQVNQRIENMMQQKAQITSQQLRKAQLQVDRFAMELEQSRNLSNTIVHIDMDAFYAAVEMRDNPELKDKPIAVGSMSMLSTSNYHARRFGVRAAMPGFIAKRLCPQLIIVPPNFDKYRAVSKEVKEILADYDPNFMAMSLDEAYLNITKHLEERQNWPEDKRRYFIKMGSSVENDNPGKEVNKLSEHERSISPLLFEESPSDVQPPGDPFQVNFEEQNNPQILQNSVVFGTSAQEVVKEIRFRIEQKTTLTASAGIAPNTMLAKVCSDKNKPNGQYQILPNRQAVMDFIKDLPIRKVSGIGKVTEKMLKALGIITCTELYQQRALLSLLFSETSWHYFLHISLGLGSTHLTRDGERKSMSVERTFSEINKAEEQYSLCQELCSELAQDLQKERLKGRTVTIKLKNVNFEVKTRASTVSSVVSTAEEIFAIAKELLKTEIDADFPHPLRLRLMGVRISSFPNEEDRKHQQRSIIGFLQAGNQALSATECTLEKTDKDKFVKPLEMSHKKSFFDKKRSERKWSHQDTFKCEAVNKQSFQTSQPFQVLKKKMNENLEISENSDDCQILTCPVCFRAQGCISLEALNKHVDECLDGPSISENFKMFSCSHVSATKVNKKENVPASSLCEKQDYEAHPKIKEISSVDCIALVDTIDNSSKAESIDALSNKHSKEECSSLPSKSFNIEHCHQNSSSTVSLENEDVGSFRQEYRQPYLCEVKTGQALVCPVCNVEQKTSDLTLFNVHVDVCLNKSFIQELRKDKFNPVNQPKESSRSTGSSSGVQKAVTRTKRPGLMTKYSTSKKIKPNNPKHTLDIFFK

The target in the assay is DNA polymerase kappa (Homo sapiens) (UniProt Q9UBT6). Put plainly: qHTS for Inhibitors of Polymerase Kappa. The settings on record: purified Pol kappa, fluorescent DNA synthesis assay, 10 min; series mostly up to 60.1 µM; activity, negative = inhibition: at the top concentration. In a few lines:
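Enzyme at 10 nM met test compounds for 15 min at room temperature. Substrate addition (50 nM final) began the reaction, which was monitored by fluorescence at 0 and 10 min.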
On the technique in general: qHTS replaces the single test concentration by a dilution series.
On to `CCCCC/C=C\C/C=C\C/C=C\C/C=C\CCCCCC(=O)NCCO`, for which the activity, negative = inhibition was 2.79% [at 19.4 µM].

Turning to `C=CCN1CCC2(C)c3cc(O)ccc3CC1[C@@H]2C` (some centres not stated), the “activity, negative = inhibition” value was 7.6% [at 19.4 µM].

As to `CC(=O)OC1C2CCC3C1(CC(O)[C@@]1(O)[C@@H](CC(O)C1(C)C)[C@]3(C)O)C[C@@]2(C)O` (some centres not stated), the “activity, negative = inhibition” value was 0.942%.

`CC(=O)[O][Sn]([c]1ccccc1)([c]1ccccc1)[c]1ccccc1`: the “activity, negative = inhibition” value is 4.82%.

Turning to `C[C@]12O[C@H](C[C@@]1(O)C(=O)O)n1c3ccccc3c3c4c(c5c6ccccc6n2c5c31)CNC4=O`, the “activity, negative = inhibition” value was -9.21%.

Regarding `C/C(=C\C=C/[C@@H](C)C(=O)O)[C@H]1CN[C@H](C(=O)O)[C@@H]1CC(=O)O`, the activity, negative = inhibition was -13.7% [at 19.4 µM].

Regarding `CC(C)(Cc1c[nH]c2ccc(Cl)cc12)NCCOc1ccccc1OCC1CC1`, the Potency entry was “inactive”.

For `COC([CH2][Hg])CNC(=O)c1ccccc1OCC(=O)O` (configuration not stated), the “activity, negative = inhibition” value is 4.39% [at 19.4 µM].

For `O=C(Nc1cccc(F)c1)N1CC[C@@]2(CCCN(C(=O)Oc3ccccc3)C2)C1`, the “activity, negative = inhibition” value is -3.75%.

As for `CC[C@]1(O)C(=O)OCc2c1cc1n(c2=O)Cc2cc3ccccc3nc2-1`, the “activity, negative = inhibition” value is -8.67% [at 19.4 µM].

With `CC[N+](C)(CC)CCC[n+]1c(-c2ccccc2)c2cc(N)ccc2c2ccc(N)cc21`, the Potency is 6.31 µM (active).

In the case of `COc1ccc(N2C(=O)/C(=C/c3ccco3)C(=O)NC2=S)cc1`, the Potency is 4.47 µM (active).

With `CCN1C[C@]2(COC)C(O)C[C@H](OC)[C@@]34C5C[C@]6(O)C(OC)C(O)[C@](OC(C)=O)(C5C6OC(=O)c5ccccc5)C(C(OC)C23)C14` (some centres not stated), the “activity, negative = inhibition” value was 2.42%.

Consider `C[C@H]1C/C=C/[C@@H]2[C@@H]3O[C@]3(C)[C@@H](C)[C@H]3[C@H](Cc4ccccc4)NC(=O)[C@]32OC(=O)O/C=C/[C@](C)(O)C1=O`, for which the activity, negative = inhibition was -10.2% [at 12 µM].

For `COc1ccc(C2Oc3c(I)c(OC)cc(OC)c3CC2O)cc1OC` (configuration not stated), the “activity, negative = inhibition” value was 1.84%.

Consider `N#CC(C#N)=Cc1cc(O)c(O)c([N+](=O)[O-])c1`, for which the Potency is 2.82 µM (active).

With `O=C1NC(=O)N(c2ccccc2)C(=O)/C1=C/c1ccc([N+](=O)[O-])s1`, the Potency is 31.6 µM (active).

`Cc1cccc2c3c(ccc12)C1=C(C(=O)C3=O)C(C)CO1` (configuration not stated): the Potency was 20 µM (active).

As for `C[C@@H]1C[C@H]2CC[C@H](O2)[C@H](C)C(=O)O[C@@H](C)C[C@@H]2CC[C@@H](O2)[C@@H](C)C(=O)O[C@H](C)C[C@H]2CC[C@H](O2)[C@H](C)C(=O)O[C@@H](C)C[C@@H]2CC[C@@H](O2)[C@@H](C)C(=O)O1`, the “activity, negative = inhibition” value is 6.33%.

`CN(C)[C@@H]1C(=O)C(C(N)=O)=C(O)[C@@]2(O)C(=O)C3=C(O)c4c(O)cccc4[C@@](C)(O)C3CC12` (some centres not stated): the “activity, negative = inhibition” value was -10.9%.

On to `ClCCN(CCCl)c1ccc(C=Nc2ccc(/C=C/c3ccnc4ccccc34)cc2)cc1`, for which the “activity, negative = inhibition” value was -11.1% [at 107 µM].

For the compound `COC1CC(OC2CC[C@@]3(C=O)C4CC[C@]5(C)C(C6=CC(=O)OC6)CC[C@@]5(O)C4CC[C@]3(O)C2)OC(C)C1O` (some centres not stated), the “activity, negative = inhibition” value was -7.19%.

Consider `CC(C)(c1ccc(OC[C@@H]2CO2)cc1)c1ccc(OC[C@H]2CO2)cc1`, for which the “activity, negative = inhibition” value is -11.1% [at 19.4 µM].

On to `C[C@@H]1C[C@@H]2O[C@H]2/C=C\C=C\C(=O)Cc2c(Cl)c(O)cc(O)c2C(=O)O1`, for which the Potency was 39.8 µM (active).

Turning to `CC1=CC(=O)C2=C(C)C[C@H](O)[C@H]3[C@H](C)C(=O)O[C@@H]3C12` (some centres not stated), the “activity, negative = inhibition” value is -5.66% [at 19.4 µM].

With `C=CCSSCC=C`, the “activity, negative = inhibition” value is -7.05%.

Regarding `c1ccc(CCCCN2CCC(c3ccccc3)CC2)cc1`, the Potency entry is “inactive”.

As to `COc1ccc2[nH]cc(CCNCc3ccc(Br)cc3)c2c1`, the “activity, negative = inhibition” value is 2.66% [at 19.4 µM].

Take `CCN(CC)c1nc(C)cc(OP(=S)(OC)OC)n1`: the “activity, negative = inhibition” value was 14.8%.

`C[C@]12CC[C@@H]3c4ccc(O)cc4C[C@@H](CCCCCCCCCS(=O)CCCC(F)(F)C(F)(F)F)C3[C@@H]1CC[C@@H]2O` (some centres not stated): the “activity, negative = inhibition” value was -16.9%.

Consider `CCCCCCCCCCCCN=C(N)N`, for which the “activity, negative = inhibition” value is 23.6%.

On to `Nc1ccc(-c2ccc(N)c(N)c2)cc1N`, for which the “activity, negative = inhibition” value was 11.1%.

Consider `CN(C)C[C@H]1CCCC[C@]1(O)c1cccc(O)c1`, for which the “activity, negative = inhibition” value is 15.6%.

For the compound `N[C@H](C(=O)O)c1cc(=O)[nH]o1`, the “activity, negative = inhibition” value was -6.61% [at 19.4 µM].

Consider `O=C(N/N=C/c1ccc([N+](=O)[O-])o1)c1cc([N+](=O)[O-])cc([N+](=O)[O-])c1O`, for which the “activity, negative = inhibition” value is -2.87% [at 19.4 µM].

As to `c1ccc(N2CC[C@@]3(CCCNC3)C2)nc1`, the “activity, negative = inhibition” value was 8.04%.

Consider `NCCCCC(N)C(=O)O` (configuration not stated), for which the Potency entry is “inactive”.

For `N#Cc1cc(Br)c(O)c(Br)c1`, the “activity, negative = inhibition” value was 12.6%.

Regarding `Fc1ccc(C(OCCN2CCN(C/C=C\c3ccccc3)CC2)c2ccc(F)cc2)cc1`, the “activity, negative = inhibition” value was -16.7% [at 19.4 µM].

As to `C[C@@]12CC[C@H]3[C@@H](CC[C@]4(O)C[C@H](O)CC[C@@]34C=O)[C@]1(O)CC[C@@H]2C1=CC(=O)OC1`, the “activity, negative = inhibition” value was -6.33% [at 12 µM].

Turning to `CO[C@H]1[C@@H](O)[C@@H](C)O[C@H](O[C@H]2[C@H](Oc3cccc4c(O)c5c(=O)oc6ccc(C)c7c(=O)oc(c34)c5c67)O[C@H](C)[C@H](O)[C@@H]2O)[C@@H]1O`, the Potency was 35.5 µM (active).

In the case of `CN1[C@@H]2CC[C@H]1CC(OC(=O)c1cc(Cl)cc(Cl)c1)C2` (some centres not stated), the activity, negative = inhibition is -5.99% [at 19.4 µM].
